The supplement of paper PMC6555819

Columns and labels:
Assay in all cases: PBM binding z-score (relative to random genomic background probes); higher = stronger binding; sequences stand for … in GC…GCGATTGACAGCGTAGAATGAAGG
[1] = test system: RARb homodimer (NR concentration 270 nM)
Summary of the method: (§1)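 Ligand-free nuclear receptor dimers were applied to custom Agilent 4×180K protein-binding microarrays whose double-stranded probes carried direct-repeat seeds, single-nucleotide variants, half-site ablations and random human genomic background sequences in 34-nt variable regions. Incubation lasted 1 h. Binding z-scores were computed against the random background probes from regression-normalized fluorescence.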

[2] = test system: RARg:RXRa (NR concentration 270 nM, RXRa partner concentration 90 nM)
Summary of the method: as §1

[3] = test system: RARg homodimer (NR concentration 270 nM)
Summary of the method: as §1

[4] = test system: RXRa DBDmut IVT, anti-RXR (DBD mutation: RXRa K156A/R161A, NR concentration 90 nM)
Summary of the method: as §1

[5] = test system: RXRa homodimer (NR concentration 180 nM)
Summary of the method: as §1

[6] = test system: THRa:RXRa (NR concentration 90 nM, RXRa partner concentration 90 nM)
Summary of the method: as §1

[7] = test system: THRa homodimer (NR concentration 90 nM)
Summary of the method: as §1

[8] = test system: VDR homodimer (NR concentration 270 nM)
Summary of the method: as §1

Sequence	PBM binding z-score [1]	PBM binding z-score [2]	PBM binding z-score [3]	PBM binding z-score [4]	PBM binding z-score [5]	PBM binding z-score [6]	PBM binding z-score [7]	PBM binding z-score [8]
ATCTCTAGGTACCCAAGTTCAGTGAATGCCGAAC	1.41	0.712	0.515	1.14	0.528	0.968	0.385	2
GCTTACGGGTCAAAGGTTATATCATGAATAGAAT	3.32	6.74	4.71	2.66	9.55	4.12	0.113	2.09
ACTCGGAGGACAAAGGTCAGACCTACGCCAGTGA	4.02	6.08	5.29	1.23	5.81	3.5	0.604	1.81
TCGAGTAGGTTACCAATGGGGCATTGAGCTTTCT	0.567	1.1	0.221	0.408	0.672	0.145	-0.895	-0.64
CCGACTGGCGCAAAGGTTACCATACTCAGTACGA	1.81	1.62	0.821	0.55	2.11	1.35	-0.0334	-0.00484
TCTAGTAGTTGATTAGGGCAACCGAAACAGCGGA	0.439	0.0761	-0.0123	0.339	0.492	0.48	-0.325	-0.315
CCAGACATGTGAAAGGTAACTCAGTCTGGTACGC	0.0662	0.308	0.362	0.289	0.767	0.162	-0.146	0.204
CAAACTAGGTCACCGGAAGGTCAAAATCCGCATG	5.17	7.81	7.09	2.39	5.88	4.39	2.94	3.11
TTACCAAGGTGAGCTGAGGCCGTTGATCCAACTC	0.505	-0.177	-0.0104	-0.748	-0.163	3.6	0.533	-0.339
CGAACTAGGTAATTGACAGGACAGTGAATAGTAA	0.027	0.00313	0.198	0.0767	-0.137	0.166	-0.0579	-0.054
TCTGCTAGGTCAACGACGGTCAGCTAATCTGCTA	3.74	4.42	5.58	1.13	2.74	3.48	0.555	-0.198
ACTTACGGGTCAACGAGGTAATAGCACGCGTATA	3.07	5.4	5.19	2.15	6.11	4	0.859	1.79
ATCTCTAGGTTACAAGTTCAGTGAAAGAGAGGAC	2.77	2.81	2.37	1.65	1.76	2.02	1.48	2.9
AGAATGAGGTTACCAAAGATCAGGGAGACGCTTG	0.689	2.21	1.8	1.28	2.77	2.86	0.711	0.443
CGTACAAGGTCATAGGAGGTCAGTGAAGACAGAT	5.45	6.72	7.17	4.16	6.75	5.49	3.23	4.19
TCTAGTTGCTCACGGAGGTCACACACGACGGGTA	4.16	4.02	3.73	1.11	4.32	3.46	2.22	2.06
TCTAGTTGGTCAAAGCTCACACACTCGAAATGCG	0.587	0.584	0.77	1.37	0.769	0.0893	0.269	0.0543
TGTCAAAGTTCAAAGGTAACGTAAGTATCCACAC	3.82	6.28	6.19	4.36	7.27	3.53	0.176	4.04
GCGACTGGGGAATCAGCAGGTTACCATAACTTAA	0.164	-0.241	-0.452	-0.352	0.0152	0.249	-0.272	-0.345
CCTTACGGGTCACGGACAGGTTATAGCATTTGGA	3.42	6.84	5.39	1.99	6.76	3.59	0.532	1.16
TCATATAGGTAAATGCAAGGTGAAAGTCCGATCT	1.3	1.09	0.776	1.93	1.36	2.64	1.5	0.698
AACACAGGGTCACTAGGCCAGAGTAGGTACGAAT	3.3	5.06	4.83	2.79	5.24	3.3	1.02	2.44
GTACGAAGGTGAATAGGTCGTTGATGAGTAGGCG	1.82	2.78	1.4	-0.12	1.81	0.742	-0.401	0.0149
CCTACTGGGCCATTCAGAGGTCATTCATCATATG	4.11	4.47	2.94	0.971	3.37	3.14	1.51	3.85
CCTATTAGTTGACCGTAAGGGCAACCGAAGCTCG	2.75	1.73	1.51	0.339	0.616	2.29	1.78	1.06
CGAACTAGCTCAGAACAGGACAGTGAAGGATGAT	-0.0575	-0.313	0.137	0.021	-0.191	-0.173	-0.29	-0.0975
ATCGAAAGGTCGAATGTGAGTATACCCACCCGAA	2.63	3.91	3.72	1.77	4.23	2.01	-0.0283	1
TCGAGTAGGTTTGGGGCATTCAGAATGGCGTCGA	0.408	-0.658	-0.913	0.194	-0.158	0.0533	0.0117	-0.0123
